This is an account of results in PMC7862700, “An all-to-all approach to the identification of sequence-specific readers for epigenetic DNA modifications on cytosine”.

What all share (assay): DAPPL (digital affinity profiling via proximity ligation, sequencing); 10 mM Tris-HCl pH 7.5, 50 mM NaCl, 1 mM DTT, 4% glycerol, room temperature, 30 min; GST-TFs on glutathione beads, 16-mer random dsDNA library, 0.1% formaldehyde crosslink after washing; high values mean tight binding
Assay [1] has as its target T1, FEV (Homo sapiens, UniProt Q99581 1-238).
T1 sequence: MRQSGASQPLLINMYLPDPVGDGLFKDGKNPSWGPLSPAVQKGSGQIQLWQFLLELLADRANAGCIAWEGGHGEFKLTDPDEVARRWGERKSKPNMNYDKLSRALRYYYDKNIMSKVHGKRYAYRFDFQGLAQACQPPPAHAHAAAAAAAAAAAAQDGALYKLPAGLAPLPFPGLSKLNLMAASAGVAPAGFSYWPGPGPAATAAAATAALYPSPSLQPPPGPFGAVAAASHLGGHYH
The settings on record: protein: recombinant; tags: N-terminal GST; dsDNA, one strand shown. The gist of the method: (§1)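 Binding signal is given per hexamer as its read frequency for a factor divided by its frequency in the tag-only sample. GST-fused human transcription factors were expressed in yeast, captured on glutathione beads, barcoded with DNA and pooled with that sample, then incubated with 200 nmole of a 16-mer random double-stranded DNA library in Tris/NaCl/DTT/glycerol buffer for 30 min at room temperature. The pools were then washed, crosslinked, proximity-ligated, amplified by PCR and sequenced on an Illumina NextSeq500.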

Assay [2] deals with ETV5 (Homo sapiens, UniProt P41161 1-510). The settings on record: protein: recombinant; tags: N-terminal GST; dsDNA, one strand shown. The gist of the method:
as §1

Assay [3] addresses HSF1 (Homo sapiens, UniProt Q00613 1-529). The settings on record: protein: recombinant; tags: N-terminal GST; chain copies: 3; dsDNA, one strand shown. Summed up:
as §1

Assay [4] addresses T2, SPIC (Homo sapiens, UniProt Q8N5J4 1-248).
T2 sequence: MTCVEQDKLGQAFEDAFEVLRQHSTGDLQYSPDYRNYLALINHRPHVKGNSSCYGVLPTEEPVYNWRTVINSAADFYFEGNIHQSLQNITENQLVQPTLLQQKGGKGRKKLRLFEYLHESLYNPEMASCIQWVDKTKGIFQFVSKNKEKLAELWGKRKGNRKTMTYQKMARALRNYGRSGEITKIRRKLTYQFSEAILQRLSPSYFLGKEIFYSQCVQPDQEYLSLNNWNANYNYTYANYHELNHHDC
The conditions noted are these: protein: recombinant; tags: N-terminal GST; dsDNA, one strand shown. The gist of the method: as §1

Assay [5] concerns the target ELF4 (Homo sapiens, UniProt Q99607 1-663). The settings on record: protein: recombinant; tags: N-terminal GST; dsDNA, one strand shown. Summed up: as §1
The target of assay [6] is T3, ELK4 (Homo sapiens, UniProt P28324-2 1-405).
T3 sequence: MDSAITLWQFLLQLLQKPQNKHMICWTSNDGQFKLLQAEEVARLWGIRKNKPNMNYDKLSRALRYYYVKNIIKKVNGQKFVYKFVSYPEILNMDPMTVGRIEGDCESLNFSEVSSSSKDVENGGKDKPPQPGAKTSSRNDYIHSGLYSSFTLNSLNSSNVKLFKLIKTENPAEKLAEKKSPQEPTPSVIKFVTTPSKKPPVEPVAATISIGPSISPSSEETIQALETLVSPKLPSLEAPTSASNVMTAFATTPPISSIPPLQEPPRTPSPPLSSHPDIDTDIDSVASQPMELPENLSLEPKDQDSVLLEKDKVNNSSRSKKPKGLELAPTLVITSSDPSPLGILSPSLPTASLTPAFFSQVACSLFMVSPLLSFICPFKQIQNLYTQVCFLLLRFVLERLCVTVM
The conditions noted are these: protein: recombinant; tags: N-terminal GST; dsDNA, one strand shown. Summed up:
as §1

Assay [7] deals with T4, ETV2 (Homo sapiens, UniProt O00321 1-342).
T4 sequence: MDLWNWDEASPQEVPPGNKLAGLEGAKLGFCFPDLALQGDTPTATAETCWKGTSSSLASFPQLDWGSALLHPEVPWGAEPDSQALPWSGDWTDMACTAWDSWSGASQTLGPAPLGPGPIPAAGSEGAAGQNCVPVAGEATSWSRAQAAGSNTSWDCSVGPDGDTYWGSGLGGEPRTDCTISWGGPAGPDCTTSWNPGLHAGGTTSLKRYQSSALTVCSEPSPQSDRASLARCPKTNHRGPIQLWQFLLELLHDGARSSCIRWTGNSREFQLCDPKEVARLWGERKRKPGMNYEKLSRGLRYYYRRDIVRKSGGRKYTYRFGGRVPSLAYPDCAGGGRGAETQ
The settings on record: protein: recombinant; tags: N-terminal GST; dsDNA, one strand shown. The gist of the method:
as §1

In assay [8] the target is T5, ELF3 (Homo sapiens, UniProt P78545 1-371).
T5 sequence: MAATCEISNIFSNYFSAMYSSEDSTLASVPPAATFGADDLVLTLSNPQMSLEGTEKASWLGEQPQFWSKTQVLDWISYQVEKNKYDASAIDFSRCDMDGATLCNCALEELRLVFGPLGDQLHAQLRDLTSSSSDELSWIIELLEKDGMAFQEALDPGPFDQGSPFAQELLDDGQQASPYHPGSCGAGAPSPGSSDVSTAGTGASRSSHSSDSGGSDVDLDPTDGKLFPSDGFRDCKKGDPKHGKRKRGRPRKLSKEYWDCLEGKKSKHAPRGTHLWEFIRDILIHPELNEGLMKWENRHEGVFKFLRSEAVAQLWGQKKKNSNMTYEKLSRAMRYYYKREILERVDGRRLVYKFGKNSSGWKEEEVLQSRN
The conditions noted are these: protein: recombinant; tags: N-terminal GST; dsDNA, one strand shown. Summed up: as §1

Assay [9] deals with CRX (Homo sapiens, UniProt O43186 1-299). The conditions noted are these: protein: recombinant; tags: N-terminal GST; dsDNA, one strand shown. Summed up:
as §1

Assay [10] deals with ETV1 (Homo sapiens, UniProt P50549 1-477). The conditions noted are these: protein: recombinant; tags: N-terminal GST; dsDNA, one strand shown. The gist of the method: as §1
Sequence of ETV1 (P50549 whole entry): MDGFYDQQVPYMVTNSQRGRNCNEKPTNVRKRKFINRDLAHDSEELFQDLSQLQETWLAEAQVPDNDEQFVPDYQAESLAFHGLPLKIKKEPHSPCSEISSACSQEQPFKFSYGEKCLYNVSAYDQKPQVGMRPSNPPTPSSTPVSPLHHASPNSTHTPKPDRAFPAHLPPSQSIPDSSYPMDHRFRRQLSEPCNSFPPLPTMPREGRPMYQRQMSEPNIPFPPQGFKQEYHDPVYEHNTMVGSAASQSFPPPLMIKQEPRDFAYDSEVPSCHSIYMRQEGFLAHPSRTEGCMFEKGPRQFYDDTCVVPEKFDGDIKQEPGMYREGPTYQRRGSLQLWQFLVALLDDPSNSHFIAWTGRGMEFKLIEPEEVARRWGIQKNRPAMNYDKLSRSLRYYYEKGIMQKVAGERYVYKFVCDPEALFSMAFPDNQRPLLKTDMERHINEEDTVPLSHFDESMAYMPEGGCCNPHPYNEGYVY

Sequence of HSF1 (Q00613 whole entry): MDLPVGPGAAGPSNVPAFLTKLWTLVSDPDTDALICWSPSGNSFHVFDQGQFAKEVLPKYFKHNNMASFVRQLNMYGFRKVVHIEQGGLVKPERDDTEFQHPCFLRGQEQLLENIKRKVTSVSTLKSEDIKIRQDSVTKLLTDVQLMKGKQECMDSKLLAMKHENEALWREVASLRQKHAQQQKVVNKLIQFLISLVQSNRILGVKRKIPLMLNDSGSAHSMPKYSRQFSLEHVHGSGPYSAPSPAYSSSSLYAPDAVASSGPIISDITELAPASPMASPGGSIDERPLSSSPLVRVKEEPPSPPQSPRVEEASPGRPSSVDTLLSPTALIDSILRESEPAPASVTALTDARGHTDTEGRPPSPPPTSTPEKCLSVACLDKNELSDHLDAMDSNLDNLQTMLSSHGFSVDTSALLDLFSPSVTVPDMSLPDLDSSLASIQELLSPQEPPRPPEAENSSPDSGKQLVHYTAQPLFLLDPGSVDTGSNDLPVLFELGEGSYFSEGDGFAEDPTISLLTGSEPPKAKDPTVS
Sequence of ELF4 (Q99607 whole entry): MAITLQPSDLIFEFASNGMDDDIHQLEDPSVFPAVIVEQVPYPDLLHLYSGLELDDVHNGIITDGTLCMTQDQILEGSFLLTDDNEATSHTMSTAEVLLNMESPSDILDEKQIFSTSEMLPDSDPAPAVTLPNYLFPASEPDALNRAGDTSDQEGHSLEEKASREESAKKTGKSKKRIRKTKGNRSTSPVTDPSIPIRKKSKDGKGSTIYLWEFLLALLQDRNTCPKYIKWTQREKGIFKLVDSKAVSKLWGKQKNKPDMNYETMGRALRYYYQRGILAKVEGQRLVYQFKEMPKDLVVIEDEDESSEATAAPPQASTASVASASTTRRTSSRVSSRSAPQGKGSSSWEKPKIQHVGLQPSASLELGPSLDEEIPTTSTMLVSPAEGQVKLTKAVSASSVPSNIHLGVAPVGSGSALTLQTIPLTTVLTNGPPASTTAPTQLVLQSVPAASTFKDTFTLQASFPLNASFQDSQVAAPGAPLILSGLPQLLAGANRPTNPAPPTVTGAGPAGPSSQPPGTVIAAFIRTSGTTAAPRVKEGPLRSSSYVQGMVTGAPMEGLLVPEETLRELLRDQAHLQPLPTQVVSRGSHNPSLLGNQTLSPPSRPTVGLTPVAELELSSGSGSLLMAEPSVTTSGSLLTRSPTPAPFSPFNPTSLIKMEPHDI
Sequence of CRX (O43186 whole entry): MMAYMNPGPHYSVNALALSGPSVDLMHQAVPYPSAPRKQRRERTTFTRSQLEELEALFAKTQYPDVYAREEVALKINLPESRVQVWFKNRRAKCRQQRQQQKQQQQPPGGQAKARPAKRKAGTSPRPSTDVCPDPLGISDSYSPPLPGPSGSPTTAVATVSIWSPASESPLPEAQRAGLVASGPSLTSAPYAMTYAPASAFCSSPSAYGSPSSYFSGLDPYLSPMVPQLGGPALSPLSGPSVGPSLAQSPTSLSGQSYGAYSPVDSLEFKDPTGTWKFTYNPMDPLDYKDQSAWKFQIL
Sequence of ETV5 (P41161 whole entry): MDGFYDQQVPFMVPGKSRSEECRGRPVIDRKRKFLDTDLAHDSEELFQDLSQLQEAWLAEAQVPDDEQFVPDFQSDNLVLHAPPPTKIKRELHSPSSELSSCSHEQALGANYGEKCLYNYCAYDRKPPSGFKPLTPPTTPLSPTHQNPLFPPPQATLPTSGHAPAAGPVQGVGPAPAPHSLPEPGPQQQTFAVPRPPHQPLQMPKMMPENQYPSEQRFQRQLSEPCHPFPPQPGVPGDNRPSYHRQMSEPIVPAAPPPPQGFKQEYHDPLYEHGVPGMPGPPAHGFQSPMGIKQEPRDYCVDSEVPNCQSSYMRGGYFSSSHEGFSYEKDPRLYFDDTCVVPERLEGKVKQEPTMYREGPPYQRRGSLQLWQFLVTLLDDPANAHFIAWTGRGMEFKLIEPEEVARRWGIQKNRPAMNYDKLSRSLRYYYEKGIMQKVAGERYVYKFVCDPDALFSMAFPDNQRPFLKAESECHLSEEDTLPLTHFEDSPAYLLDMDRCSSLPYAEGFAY

For the sequence CCGTAA, the binding signal in assay [1] is 1.07 fold enrichment (6-mer frequency, TF over GST control); in assay [2], 1.06 fold enrichment (6-mer frequency, TF over GST control); in assay [3] it was 1.09 fold enrichment (6-mer frequency, TF over GST control); in [4], 1.03 fold enrichment (6-mer frequency, TF over GST control); in assay [5], 1.14 fold enrichment (6-mer frequency, TF over GST control); in assay [6], 1.15 fold enrichment (6-mer frequency, TF over GST control). Moreover, the binding signal in [7] was 1.2 fold enrichment (6-mer frequency, TF over GST control); in assay [8], 1.1 fold enrichment (6-mer frequency, TF over GST control); in assay [9], 1.27 fold enrichment (6-mer frequency, TF over GST control); in [10], 1.05 fold enrichment (6-mer frequency, TF over GST control).
